The list is not random: actives were taken first. Their share in the collection is about 18%.
RORg inh: inhibitors of mouse ROR gamma transcriptional activity. Drosophila S2 Gal4-RORgamma UAS-luciferase reporter, 20 h. Potency, µM (series often up to 53.6 µM), for the others: top-dose activity change, negative = inhibition, actives largely listed as inhibitors. P51450. 5.4% of 310,000 active. AID 2551; also: potency is read from the fitted curve at half-maximal effect; nearly all actives have a fitted effect of over 60% in size
Target sequence (P51450 whole entry, looked up, the tested form may be a part): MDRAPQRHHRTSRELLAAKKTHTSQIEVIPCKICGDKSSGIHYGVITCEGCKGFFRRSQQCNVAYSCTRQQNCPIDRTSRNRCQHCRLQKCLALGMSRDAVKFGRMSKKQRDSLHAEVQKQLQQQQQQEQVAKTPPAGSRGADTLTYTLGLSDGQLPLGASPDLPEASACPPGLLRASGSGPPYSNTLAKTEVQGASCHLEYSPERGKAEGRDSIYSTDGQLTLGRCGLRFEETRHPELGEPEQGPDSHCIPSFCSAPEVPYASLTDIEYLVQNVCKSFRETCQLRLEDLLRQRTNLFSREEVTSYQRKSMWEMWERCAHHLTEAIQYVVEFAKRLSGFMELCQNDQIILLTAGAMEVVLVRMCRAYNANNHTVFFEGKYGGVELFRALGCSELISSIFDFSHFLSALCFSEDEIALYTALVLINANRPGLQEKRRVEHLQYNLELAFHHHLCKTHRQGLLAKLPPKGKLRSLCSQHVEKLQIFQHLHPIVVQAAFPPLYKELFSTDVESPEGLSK
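Using a luciferase readout, inhibitors were identified by reduced reporter activity in Drosophila cells coexpressing a copper-inducible Gal4–ROR gamma fusion and UAS-driven Photinus luciferase, incubated 20 hr after 700 uM copper sulfate.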
LDHA inh: LDHA (human) enzyme inhibition; 0.15% of 480,000 active; purified LDHA, NADH/diaphorase-resazurin fluorescence; hits give low values; P00338; activity change, % (values are at about 110 or 230 µM); in the data active = activity change below about -30%; inconclusive = mostly about -25% to -30%;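 also: plate controls were DMSO wells for no effect and wells without enzyme for full effect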
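Human LDH5 (2 nM) was incubated with 0.06 mM NADH and 0.2 mM pyruvate for 5 min at room temperature in Tris pH 7.4. Remaining NADH was coupled through diaphorase/resazurin, and resorufin fluorescence was read at 0 and 20 min.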
TDP1 cell noCPT: qHTS for Inhibitors of human tyrosyl-DNA phosphodiesterase 1 (TDP1): qHTS in cells in absence of CPT; 15% of 420,000 active; Potency, µM (titrated, usually from 46.2 µM), without a hit: at the top dose activity change, negative = growth inhibition, most hits filed as inhibitors; DT40 Tdp1-/- hTDP1 cells, no CPT, ATP luminescence, 48 h; also: potency is read from the fitted curve at half-maximal effect; nearly all actives have a fitted effect of over 55% in size
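Luminescent ATP content (CellTiter-Glo) served as the growth readout. Knockout chicken DT40 cells expressing human TDP1 were exposed to compounds without camptothecin for a minimum 48 hr at 37 °C.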
IL1B secr inh: inhibitors of inflammasome signaling (IL-1 beta secretion). activity change, % at 57.5 µM. AID 743279. 4.7% of 360,000 active. THP-1 LPS/ATP IL-1B secretion, AlphaLISA, 16 h; hits give low values; in the data active = activity change below about -50%; inconclusive = mostly about -30% to -49%
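THP-1 cells pretreated 1 hr with compounds (up to 57.5 uM final), then stimulated with LPS (250 ng/mL final) plus ATP (1.25 mM final); secreted IL-1B measured by AlphaLISA after 16 hr, decreased signal indicating inhibition.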
VP16 counter: Gal4-VP16 reporter inhibition counter-screen; Potency, µM (series often up to 53.6 µM), inactives show top-dose activity, negative = inhibition, usual class: inhibitors; AID 2546; Drosophila S2 Gal4-VP16 UAS-luciferase, luminescence, 20 h; 3.5% of 310,000 active;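 also: Gal4-VP16 expression switched on by copper sulfate through the metallothionein promoter; potency is read from the fitted curve at half-maximal effect; nearly all actives have a fitted effect of over 50% in size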
TDP1 cell CPT: DT40-hTDP1 cell growth loss with CPT. chicken DT40 Tdp1-/-;hTDP1 cells + 20 nM CPT, ATP luminescence, 48 h. Potency, µM (top dose mostly 46.2 µM), for the others: top-dose activity change, negative = growth inhibition, usual class: inhibitors. 12% of 420,000 active. AID 686979; also: potency is read from the fitted curve at half-maximal effect; nearly all actives have a fitted effect of over 55% in size
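Chicken DT40 Tdp1-/- cells stably complemented with human TDP1 were seeded at 400 cells/well in medium containing 20 nM camptothecin, exposed to pin-transferred compounds, and grown at 37 °C for at least 48 hr. Viability was read as ATP luminescence.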
Starred values were filed as active, the others as inactive. Unless noted, calls follow the shape of the dose curve; as a rule, active = well fitted curve in the direction sought with a large enough effect; inconclusive = small, poorly fitted or top-dose-only effect, or another doubt; inactive = no such curve, though single readings can be large; an effect the other way counts as inactive or inconclusive. Unless noted, % is scaled to controls: 0 for no effect and ±100 for the full control effect.

For CN(C(=S)Nc1ccc(Oc2ccccc2)cc1)c1ccc(O)cc1 the results were RORg inh -1%, LDHA inh 30, TDP1 cell noCPT inconclusive, IL1B secr inh -73*, VP16 counter -1% and TDP1 cell CPT inconclusive.
Cc1ccc(NC(=O)c2ccc(CSc3nnc(-c4ccncc4)n3C)cc2)cc1 was read as RORg inh 29%, LDHA inh -11, TDP1 cell noCPT -21%, IL1B secr inh 5, VP16 counter 7% and TDP1 cell CPT -19%.
For Cc1ccc(S(=O)(=O)N2CCCCC2)cc1NC(=O)C1CCN(C(=O)OC(C)(C)C)CC1 the results were LDHA inh 1, TDP1 cell noCPT 16µM*, IL1B secr inh 22 and TDP1 cell CPT inconclusive.
`COc1ccc(C(=O)CC(=O)C(=O)Nc2cccc([N+](=O)[O-])c2C)cc1` gave RORg inh 10µM*, LDHA inh 4, TDP1 cell noCPT 16µM*, IL1B secr inh -5, VP16 counter inconclusive and TDP1 cell CPT 21µM*.
For COc1ccccc1OC(C)C(=O)NC1CCCC1 (stereo not drawn) the results were LDHA inh 0.
Screening COc1ccc(NC(=O)C(C)SCCO)cc1 (stereo not drawn) returned LDHA inh 5.
For COc1ccc(/C=N/NC(=O)c2nn(-c3ccc(C)c(C)c3)c(=O)c3ccccc23)cc1 the results were RORg inh 45%, LDHA inh -4, TDP1 cell noCPT 3.3µM*, IL1B secr inh -18, VP16 counter -6% and TDP1 cell CPT 9.2µM*.
Screening CCN(CC)S(=O)(=O)c1ccc(N2CCOCC2)c(NC(=O)c2cccc3c(=O)c(C)c(-c4ccccc4)oc23)c1 returned LDHA inh -7, TDP1 cell noCPT 9.2µM*, IL1B secr inh -25 and TDP1 cell CPT 5.8µM*.
O=C(NC1CCCCC1)C(c1ccccc1F)n1c(=O)c(-c2cc3ccccc3[nH]2)nc2ccccc21 (stereo not drawn) was read as LDHA inh -7, TDP1 cell noCPT 15µM*, IL1B secr inh 65 and TDP1 cell CPT inconclusive.
For O=S(=O)(NCc1ccc(N2CCCC2)nc1)c1ccccc1 the results were LDHA inh 3.
Cc1ccc(Cn2nc(C)c3cc(C(=O)N4CCN(CC(=O)N(C)C)CC4)sc32)cc1 was read as LDHA inh 9.
O=C(COc1ccc(C(=O)c2ccc(F)cc2)cc1)Nc1cccc(S(=O)(=O)N2CCOCC2)c1 was read as LDHA inh -5, TDP1 cell noCPT 12µM*, IL1B secr inh inconclusive and TDP1 cell CPT 23µM*.
`COc1cccc(C(=O)N2C(C(C)C)COc3cc(Br)ccc3S2(=O)=O)c1` (stereo not drawn) gave LDHA inh 3, TDP1 cell noCPT 23µM*, IL1B secr inh 65 and TDP1 cell CPT 26µM*.
For [O-]/[N+](=C\c1ccncc1)c1ccc(Cl)cc1 the results were LDHA inh 20.
Screening COC(=O)c1cccn(C)c1=S returned LDHA inh 3.
CC1CC(C)(C)NC(=S)N1CC(=O)NCc1ccc(Cl)cc1 (stereo not drawn) was read as RORg inh 11µM*, LDHA inh -6, TDP1 cell noCPT -4%, IL1B secr inh 6, VP16 counter inconclusive and TDP1 cell CPT -3%.
For O=C(CCN1C(=O)c2ccccc2C1=O)N1CCCCCC1 the results were RORg inh 24%, LDHA inh -1, TDP1 cell noCPT -6%, IL1B secr inh -14, VP16 counter 18% and TDP1 cell CPT 0%.
Screening COc1ccc(CN2CCCC(C(=O)c3ccc4c(c3)OCO4)C2)c(F)c1 (stereo not drawn) returned RORg inh -4%, LDHA inh -1, TDP1 cell noCPT inconclusive, IL1B secr inh 3, VP16 counter 12% and TDP1 cell CPT -30%.
Cc1ccccc1OCC(=O)NC(=S)Nc1ccc(N2CCCC2)cc1 was read as RORg inh 8.9µM*, LDHA inh -5, TDP1 cell noCPT inconclusive, IL1B secr inh 5, VP16 counter 8.9µM* and TDP1 cell CPT -28%.
Screening Cc1ccc(S(=O)(=O)/N=C(/Nc2c(C)cccc2C)c2ccccc2)cc1 returned LDHA inh -3, TDP1 cell noCPT 1.6µM*, IL1B secr inh -6 and TDP1 cell CPT -69%.
Screening COc1cccc(CNn2c(-c3cccc(C)c3)nc3ccccc3c2=O)c1 returned RORg inh -19%, LDHA inh 0, TDP1 cell noCPT 18µM*, IL1B secr inh -71*, VP16 counter 13% and TDP1 cell CPT inconclusive.
For COc1ccc(C(=O)NCCN(C)C)c2nc3ccccc3cc12 the results were LDHA inh 6, TDP1 cell noCPT 0.16µM*, IL1B secr inh -99* and TDP1 cell CPT 0.18µM*.
O=C(NCCN1C(=O)S/C(=C\c2ccc(Cl)cc2)C1=O)C1=COCCO1 was read as LDHA inh 0, TDP1 cell noCPT -20%, IL1B secr inh 7 and TDP1 cell CPT -24%.
CC(=O)Oc1ccc(C2C3=C(CC(C)(C)CC3=O)Nc3cc4c(cc32)OCCO4)cc1 (stereo not drawn) was read as RORg inh 10%, LDHA inh -5, TDP1 cell noCPT 6%, IL1B secr inh inconclusive, VP16 counter -10% and TDP1 cell CPT -1%.
O=C(Nc1ccc2c(c1)OCCO2)N1CCC(NS(=O)(=O)c2ccc(Cl)cc2)CC1 was read as LDHA inh 4.
Screening N=C(N)c1cccc(C(F)(F)F)c1 returned LDHA inh -1.

Bioassay records deposited in PubChem by National Center for Advancing Translational Sciences (NCATS).
